Structures are written as SMILES. Out of some 310,000 compounds screened, about 2,200 (0.71%) showed an effect of 50% or more. Effects have a minus sign here. The full list was thinned out, with strong results kept by preference.

In the test the target is human ether-à-go-go-related gene (hERG) potassium channel (human, UniProt Q12809). Description: primary screen, population patch clamp on CHO cells stably expressing hERG; higher = less effect of the substance.
Sequence of human ether-à-go-go-related gene (hERG) potassium channel (Q12809 whole entry, looked up): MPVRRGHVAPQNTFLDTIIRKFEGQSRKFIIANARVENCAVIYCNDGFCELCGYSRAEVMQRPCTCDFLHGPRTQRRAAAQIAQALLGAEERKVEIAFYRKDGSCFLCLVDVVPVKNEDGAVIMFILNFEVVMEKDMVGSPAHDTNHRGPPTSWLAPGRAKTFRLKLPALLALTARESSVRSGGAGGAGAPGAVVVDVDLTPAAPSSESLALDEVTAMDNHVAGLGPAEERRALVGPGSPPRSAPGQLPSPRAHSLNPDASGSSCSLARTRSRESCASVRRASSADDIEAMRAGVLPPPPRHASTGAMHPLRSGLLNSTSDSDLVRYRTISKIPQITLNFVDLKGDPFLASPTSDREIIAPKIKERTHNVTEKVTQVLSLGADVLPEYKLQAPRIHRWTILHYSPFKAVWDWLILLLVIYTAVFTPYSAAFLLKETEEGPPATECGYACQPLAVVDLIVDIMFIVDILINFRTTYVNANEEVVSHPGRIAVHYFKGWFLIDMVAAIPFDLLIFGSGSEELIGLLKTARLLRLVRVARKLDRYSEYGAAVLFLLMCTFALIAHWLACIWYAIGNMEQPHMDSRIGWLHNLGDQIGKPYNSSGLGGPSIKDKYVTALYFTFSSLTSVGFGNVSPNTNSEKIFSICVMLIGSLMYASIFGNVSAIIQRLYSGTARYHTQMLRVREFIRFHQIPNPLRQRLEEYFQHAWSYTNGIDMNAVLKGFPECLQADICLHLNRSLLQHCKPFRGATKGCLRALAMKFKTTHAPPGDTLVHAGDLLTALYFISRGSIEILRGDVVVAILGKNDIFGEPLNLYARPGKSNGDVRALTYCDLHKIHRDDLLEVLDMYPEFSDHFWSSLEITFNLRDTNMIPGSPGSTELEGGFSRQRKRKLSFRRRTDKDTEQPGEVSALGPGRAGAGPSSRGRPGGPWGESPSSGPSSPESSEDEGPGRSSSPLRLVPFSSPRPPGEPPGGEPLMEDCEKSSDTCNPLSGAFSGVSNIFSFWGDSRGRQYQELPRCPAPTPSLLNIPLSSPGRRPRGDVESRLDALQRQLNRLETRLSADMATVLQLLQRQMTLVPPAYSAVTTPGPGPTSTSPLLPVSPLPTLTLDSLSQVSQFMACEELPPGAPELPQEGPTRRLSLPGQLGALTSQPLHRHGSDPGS
As for `CCC(=O)NC(=S)Nc1ccc(NC(=O)COc2ccccc2)cc1`, the “hERG current change (%, negative = inhibition) at 1uM” value was found to be 19.7%.
In the case of `O=C(NN1C(=O)c2ccccc2NC1c1ccco1)c1ccccc1` (centres unmarked) it was 4.38%; in that of `c1ccc2oc(-c3[nH]ncc3CN3CCSCC3)cc2c1`, 9.72%.
With `CCOC(=O)C1(Cc2cccc(OC)c2)CCN(CCO)CC1`, the “hERG current change (%, negative = inhibition) at 1uM” value amounted to 2.3%.
As for `Cc1c(C#N)c2ccccc2n1CC(=O)NC(C)c1ccccc1` (centres unmarked), the “hERG current change (%, negative = inhibition) at 1uM” value turned out to be 4.94%.
With `O=C(COC(=O)CC(c1ccccc1)c1ccccc1)Nc1ccc(F)c(F)c1`, the “hERG current change (%, negative = inhibition) at 1uM” value is recorded as 1.93%.
Regarding `Cc1ccc([N+](=O)[O-])c2c1C(N1CC(C)OC(C)C1)C(C)(C)O2` (centres unmarked), the “hERG current change (%, negative = inhibition) at 1uM” value is given as 17.1%.
In the case of `COc1ccc(Nc2nc(N)nc(CN3CCC(C)CC3)n2)cc1` it was -50.7%; in that of `CSc1ccc(C(=O)C2CCCN(CCCn3cccn3)C2)cc1` (centres unmarked), -78.3%.
In the case of `CCN1CCCC(OC(=O)Nc2ccccc2)C1` (centres unmarked) it was 6.59%.
The result for `O=C(NCC1CCN(C(=O)c2cccc([N+](=O)[O-])c2)CC1)c1cccc([N+](=O)[O-])c1` reads -5.98%.
Regarding `CCOC(=O)C1(CCc2ccccc2)CCN(C(=O)C2CCOCC2)CC1`, the “hERG current change (%, negative = inhibition) at 1uM” value was -21.2%.
In the case of `O=C(Oc1ccc2ccc(=O)oc2c1)c1ccccc1` it was 9.28%; in that of `COc1ccc(CCN2CC(C(=O)NCc3ccc(F)cc3)CC2=O)cc1OC` (centres unmarked), 6.95%.
With `Cc1cc2nc(-c3ccc(SCc4ccc(C(=O)O)cc4)nc3)[nH]c2cc1C`, the “hERG current change (%, negative = inhibition) at 1uM” value worked out at 14.5%.
The result for `COc1ccc(/C=N/NC(=O)C2c3ccccc3Oc3ccccc32)c(OC)c1` reads 11.6%; that for `CCNC(=O)N1CCN(CCCC(c2ccc(F)cc2)c2ccc(F)cc2)CC1.Cl`, -90.3%; that for `Cc1ccc(C(=O)N/C(=C\c2cccs2)C(=O)N2CCOCC2)cc1C`, 1.26%.
In the case of `COC(=O)CN1C(=O)Nc2ccc(Cl)cc2C1c1ccccc1` (centres unmarked) it was 22.6%.
In the case of `CN=C1c2c(-c3ccccc3)c3cc(OC)ccc3n2CCN1C.Cl` it was -31.6%; in that of `OC1CCC(NC(=S)Nc2ccc(SC(F)F)cc2)CC1` (centres unmarked), 6.06%; in that of `O=C(CN(Cc1ccccc1Cl)C(=O)CN1C(=O)CSc2ccccc21)NC1CC1`, -30.7%.
Turning to `Cc1ccc(C2C(=O)N(C3CCC(C)CC3)CC(=O)N2C2CCCC2)cc1` (centres unmarked), the “hERG current change (%, negative = inhibition) at 1uM” value was -13.1%.
In the case of `CCN(CC)CCNCc1ccc(Br)cc1OCC(=O)NCc1ccccc1.Cl` it was -7.7%.
The result for `O=c1c2cccc3c2c(nn1CN1CCOCC1)-c1ccccc1-3` reads -15.3%; that for `CCOC(=O)c1c(CN2CCCCC2)n(C)c2cc(Br)c(OC)cc12`, 9.14%; that for `COc1ccc(CN2CCN(Cc3ccc(C(F)(F)F)cc3)CC2)cc1.O=C(O)C(=O)O`, -24.5%.
The result for `CCOC(=O)Nc1c(C(=O)OC)[nH]c2cc(OC)ccc12` reads -3.1%; that for `Cc1cc(=O)oc2cc(OC(C)C(=O)NC3CCN(Cc4ccccc4)CC3)ccc12` (centres unmarked), -52.6%; that for `Cn1c(=O)oc2cc(S(=O)(=O)NCCN3CCN(c4ccccc4F)CC3)ccc21`, 3.83%.
Regarding `CC(=O)NCCOc1ccc(C(=O)O)cc1`, the “hERG current change (%, negative = inhibition) at 1uM” value worked out at 6.2%.
Regarding `COc1ccccc1N1CCN(CCN(C(=O)C2CCCCC2)c2ccccn2)CC1.O=C(O)/C=C\C(=O)O`, the “hERG current change (%, negative = inhibition) at 1uM” value is given as 4.2%.
With `Cc1ccc(-n2nnnc2SCC(=O)NCC2(N3CCCCC3)CCCCC2)c(C)c1`, the “hERG current change (%, negative = inhibition) at 1uM” value is -201%.
Turning to `Cc1ccccc1NS(=O)(=O)c1ccc(OCC(=O)NCc2ccccn2)cc1`, the “hERG current change (%, negative = inhibition) at 1uM” value turned out to be 3.12%.
`COc1ccc(OCC(O)CN2CCN(Cc3ccc4c(c3)OCO4)CC2)cc1.Cl` (centres unmarked): the “hERG current change (%, negative = inhibition) at 1uM” value is recorded as -9.87%.
Regarding `CCOC(=O)C(C)Sc1nc2c(c(=O)[nH]c(=O)n2C)n1C/C=C(/C)Cl` (centres unmarked), the “hERG current change (%, negative = inhibition) at 1uM” value is on record as -62.6%.
The result for `Clc1ccc(-c2nnc(NCc3ccccc3)c3ccccc23)cc1` reads 4.55%; that for `Cc1ccccc1OCC(O)CN1CCC(C)CC1.Cl` (centres unmarked), -6.73%; that for `CCc1ccccc1N(CC(=O)NC1CCCCC1)C(=O)CCC(=O)Nc1ccccn1`, 12.3%.
Take `CCOCCCNC(=O)c1cn(C)c(=O)c2cc(OC)c(OC)cc12`: the “hERG current change (%, negative = inhibition) at 1uM” value turned out to be 9.51%.
In the case of `O=C(Cc1csc(NC(=O)Nc2cccc(Cl)c2)n1)NCc1cccnc1` it was -44.2%; in that of `Cc1cccn2c(=O)c3cc(C(=O)NCc4cccnc4)c(=N)n(CC4CCCO4)c3nc12` (centres unmarked), -78.5%; in that of `CCOC(=O)C1(CCOc2ccccc2)CCN(Cc2ccc(OC)c(COC)c2)CC1`, -77.3%.
Turning to `COc1ccc(N2CCN(CC(O)COc3ccc(C)cc3C)CC2)cc1.Cl` (centres unmarked), the “hERG current change (%, negative = inhibition) at 1uM” value is given as -54.6%.
In the case of `COc1ccc(N(CC(=O)O)S(=O)(=O)c2cccnc2)cc1` it was 14.2%; in that of `COc1ccccc1NC(=S)NC1CCCC1`, 14.8%; in that of `CN1CCN(c2nc(-c3ccncc3)nc3ccccc23)CC1`, -64.9%.
As to `Cc1ccc(S(=O)(=O)N2CCN=C2SCc2ccc(Cl)c(Cl)c2)cc1`, the “hERG current change (%, negative = inhibition) at 1uM” value is 10.2%.
For the molecule `Br.Cc1ccc(C2=CSC3=NCCN23)cc1`, the “hERG current change (%, negative = inhibition) at 1uM” value was determined as 11.3%.
As for `COc1ccc(C(=O)C2CCCN(Cc3cccn3-c3ccccn3)C2)c(OC)c1` (centres unmarked), the “hERG current change (%, negative = inhibition) at 1uM” value was -82.9%.
In the case of `COc1nc(NC2CCCCC2)nc(NC(C)(C)C)n1` it was 4.9%; in that of `CC(=O)Nc1ccc(S(=O)(=O)Nc2ccc(S(=O)(=O)Nc3ncccn3)cc2)cc1`, 8.81%; in that of `COc1ccc2[nH]c(=O)c(C(c3nnnn3C3CCCC3)N(C)C3CCCCC3)cc2c1` (centres unmarked), -3.8%.
The result for `CCOc1ccc(-c2cc(C)[n+](CCO)c(-c3ccc(OCC)cc3)c2)cc1.[O-][Cl+3]([O-])([O-])[O-]` reads 1.92%; that for `CC(=O)Oc1ccc2c3c(c(=O)oc2c1C)CCCC3`, 15.5%; that for `O=C(CSc1nnc(-c2ccccc2)n1-c1ccccc1)NCc1ccco1`, 7.59%.
The result for `O=C(C[n+]1cccc(NC(=O)c2ccccc2)c1)c1cccc([N+](=O)[O-])c1.[Br-]` reads -39.6%; that for `CCOC(=O)C1(Cc2ccccc2)CCN(Cc2ccc3c(c2)OCCO3)CC1`, -0.488%.
Take `Cc1nonc1OCCNc1ccc([N+](=O)[O-])cc1`: the “hERG current change (%, negative = inhibition) at 1uM” value is -17.1%.
The result for `Cl.O=[N+]([O-])c1ccc(CN2CCN(c3ccc4ccccc4n3)CC2)cc1` reads -1.76%; that for `O=C1NC(c2ccc3c(c2)OCO3)Oc2ccccc21` (centres unmarked), 7.7%.
The result for `C=CCc1ccc(OCC(O)CN2CCN(Cc3ccc(Cl)cc3)CC2)c(OC)c1.Cl` (centres unmarked) reads -55.3%.

Source of the values: PMC4336329 (PLoS ONE, 2015).
